Reference: PubChem BioAssay (NCATS)
Inconclusive results are not listed. Unmarked numbers belong to inactive results. Active and inactive are the calls of the source. The call rests on the fitted dose curve; in most records, active means well fitted inhibition curve with a large enough effect; inconclusive means small, poorly fitted or top-dose-only effect; inactive means no such curve, though single readings can be large or run the other way.
Potency means the concentration at half of the fitted maximal effect.

Test: qHTS Screen of the MIPE 4.0 Collection Against Ewings Sarcoma (RDES) (AID 1259252); further: nearly all actives have a fitted effect of over 35% in size;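 on viability (percent of control): 100% = DMSO-treated cells and 0% = medium-only wells without cells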
Details: RD-ES Ewing sarcoma viability, CellTiter-Glo, 48 h; series mostly up to 45.8 µM; viability (percent of control): at the top concentration
From the text: There is a large unmet medical need for treatments for Ewing sarcoma, a pediatric sarcoma. We sought to identify compounds that inhibited Ewing sarcoma cells in vitro with the goal to then test promising drugs in two drug combinations in vitro to look for synergistic drug combinations. Promising combinations would then proceed to additional validation, including in vivo testing.
Using the NCATS developed oncology compound library called the Mechanism of Interrogation Plate (MIPE), four Ewing sarcoma cell lines were evaluated (TC32, TC71, RDES, EW8). Compounds, in a 12-point titration series, were incubated with cells for 48 hours and the read out was cell viability (CellTiter-Glo from Promega). These initial experiments were used to select appropriate concentrations of each single agent for subsequent two-drug matrix combinations such that the concentrations in the matrices would span both activity and non-activity.
Cells, in the log phase of growth, were seeded in 5 uL of RPMI plus 5% FBS, […] L-glutamine, 100 U/ml penicillin and 100 ug/ml streptomycin into 1536-well solid-bottom white tissue culture treated Greiner Bio One Plates (789173-F) using a MultiDrop Combi (Thermofisher Scientific) dispenser and a small sterile cassette. One column was media alone to be used as a :"no cells" control. The plates were then covered with sterilized stainless steel gasketed lids from Kalypsys. After allowing cells to attach for 4 hours, 23 nL of test compound or control (negative control DMSO and positive control 9.2 uM Bortezomib-final) were added from a 1536-well polypropylene compound source plate to each well using a 1536 head pin tool from Kalypsys. Cells were then incubated for 48 hours at 37C, 95% relative humidity and 5% CO2. After 48 hours, plates were removed from the incubator and 3 uL of CellTiter-Glo (Promega) was added using an Aurora Flying Reagent Dispenser Bioraptor. Plates were incubated at room temperature for 10 minutes prior to reading the luminescence on the Viewlux (PerkinElmer). The relative luciferase units are used to calculate the percent activity using the activity of DMSO in the cells and no cells columns for normalization of no inhibition and full inhibition respectively.
For CCc1cncnc1N1CCN(Cc2nc3ccc(C(F)(F)F)cc3[nH]2)CC1, the Potency was 20.9 µM (active).
In the case of Cc1[nH]c(=O)c(C#N)cc1-c1ccc2nccn2c1, the “viability (percent of control)” value is reported as 106%.
In the case of Cc1cnc(NC(=O)C2=C(O)c3ccccc3S(=O)(=O)N2C)s1, the “viability (percent of control)” value is reported as 116%.
In the case of Cc1ccc(NC(=O)c2cccc(C(C)(C)C#N)c2)cc1Nc1ccc2ncn(C)c(=O)c2c1, the Potency is reported as 14.8 µM (active).
With NC(=O)c1cnccn1 the “viability (percent of control)” value was 121%.
With CCCS(=O)(=O)Nc1ccc(F)c(C(=O)c2c[nH]c3ncc(-c4ccc(Cl)cc4)cc23)c1F the Potency was 13.2 µM (active).
For CCOc1cc(C=C2C(=O)N(c3ccccc3)N=C2C)cc(Cl)c1OCC(=O)OC, the Potency was 5.26 µM (active).
With CC1(C)SCCN(S(=O)(=O)c2ccc(OCC#CCO)cc2)[C@@H]1C(=O)NO the “viability (percent of control)” value was 114%.
For C1COC(NC(C2CC2)C2CC2)=N1, the “viability (percent of control)” value was 130%.
In the case of O=NN(CCCl)C(=O)NCCCl, the “viability (percent of control)” value is reported as 124%.
In the case of Cc1cc(C=c2sc3nc4ccccc4n3c2=O)c(C)n1-c1ccccc1, the “viability (percent of control)” value is reported as 97.5%.
For CCOC(=O)C1=C[C@]2(CC)CCCN3CCc4c(n1c1ccccc41)[C@@H]32, the Potency was 23.5 µM (active).
With CCCCCCCc1ccc(CCc2cccc(O)c2C(=O)O)cc1 the Potency was 18.7 µM (active).
With Cc1cccc(-c2[nH]c(C(C)(C)C)nc2-c2ccc3nccnc3c2)n1 the Potency was 16.6 µM (active).
For NC(=O)C1CCCc2c1[nH]c1ccc(Cl)cc21 (stereo not given), the Potency was 6.62 µM (active).
For Cc1ccccc1C(OCCN(C)C)c1ccccc1 (stereo not given), the “viability (percent of control)” value was 113%.
For NCCc1ccc(O)c(O)c1, the “viability (percent of control)” value was 122%.
In the case of COc1ccc(-c2oc3cc(OC)ccc3c2C(=O)c2ccc(C#N)cc2)cc1, the “viability (percent of control)” value is reported as 110%.
In the case of NC(=O)c1ccc(I)c([N+](=O)[O-])c1, the “viability (percent of control)” value is reported as 144%.
In the case of CCn1cc(C(=O)O)c(=O)c2cc(F)c(N3CCNC(C)C3)c(F)c21 (stereo not given), the “viability (percent of control)” value is reported as 114%.
For CCOC(=O)N1CCC(=C2c3ccc(Cl)cc3CCc3cccnc32)CC1, the Potency was 26.4 µM (active).
With COc1ccc(COc2cc3oc(=O)c4cc(C(C)O)ccc4c3cc2OC)cc1 (stereo not given) the Potency was 13.2 µM (active).
With OC[C@H](Cc1ccccc1)Nc1nc(Oc2ccc3c(c2)CCC3)nc2c1ncn2Cc1ccc(-c2ccccc2)cc1 the Potency was 14.8 µM (active).
With CS(=O)(=O)Oc1ccc2c(NC(N)=O)c(C(=O)c3ccc(Cl)cc3Cl)oc2c1 the Potency was 11.8 µM (active).
In the case of Clc1ccc(Nc2nnc(Cc3ccncc3)c3ccccc23)cc1, the Potency is reported as 2.96 µM (active).
With CC(C)NCC(O)COc1ccc(COCCOC(C)C)cc1 (stereo not given) the “viability (percent of control)” value was 116%.
For CC(C)(C)NCC(O)c1ccc(O)c(CO)c1 (stereo not given), the “viability (percent of control)” value was 118%.
For COc1ccc(-c2ccc3c(N4CCOCC4)nc(N4C[C@@H](C)O[C@@H](C)C4)nc3n2)cc1CO, the Potency was 0.526 µM (active).
In the case of CC(C)C[C@H](NC(=O)[C@@H](O)[C@H](N)Cc1ccccc1)C(=O)O, the Potency is reported as 23.5 µM (active).
With Clc1cccc(Cl)c1NC1=NCCN1 the “viability (percent of control)” value was 132%.
For CCN(CC)CCCC(C)Nc1ccnc2cc(Cl)ccc12 (stereo not given), the “viability (percent of control)” value was 99.3%.
For Cc1ccc(N(CC2=NCCN2)c2cccc(O)c2)cc1, the “viability (percent of control)” value was 105%.
In the case of Cc1cc2c(F)c(Oc3ncnn4cc(OC[C@@H](C)O)c(C)c34)ccc2[nH]1, the Potency is reported as 2.35 µM (active).
In the case of CCN(CC)CCCC(C)Nc1nc(C)cc(Nc2ccc3nc(C)cc(N)c3c2)n1 (stereo not given), the “viability (percent of control)” value is reported as 111%.
In the case of O=C(NOC[C@H](O)CO)c1ccc(F)c(F)c1Nc1ccc(I)cc1F, the Potency is reported as 23.5 µM (active).
With CCCS(=O)(=O)Nc1ccc(F)c(C(=O)c2c[nH]c3ncc(Cl)cc23)c1F the Potency was 14.8 µM (active).
In the case of O=C(O)[C@@H](c1ccc(OCc2ccc3ccccc3n2)cc1)C1CCCC1, the “viability (percent of control)” value is reported as 111%.
With COc1cccc2cc(-c3nc(C4CCC(C(=O)O)CC4)n4ncnc(N)c34)[nH]c12 (stereo not given) the Potency was 0.833 µM (active).
With COc1ccccc1-c1cccc(-c2c(O)c3cc(C#N)c(Cl)cc3[nH]c2=O)c1 the “viability (percent of control)” value was 98.6% [at 92.2 µM].
In the case of CCn1c(-c2nonc2N)nc2c(C#CC(C)(C)O)ncc(OC[C@H]3CCCNC3)c21, the Potency is reported as 23.5 µM (active).
